Results from PubChem BioAssay (NCI).
The panel holds about 83,000 compounds, 20% with a hit somewhere; the sample as a whole holds those more often.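 96-well plates, one dose, 48 hours. Percent growth reported; active if below 10.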 Unmarked numbers belong to inactive results. Calls of active or inactive are those of the source.

Tests used:
Assay in all cases: NCI-60 one-dose screen, 48 h (100 = growth as untreated, 0 = no growth, -100 = all killed)
Details in all cases: 10 µM unless noted
T-47D breast = test system: T-47D breast
MDA-MB-435 melanoma = test system: MDA-MB-435 melanoma
SW-620 colon = test system: SW-620 colon
MCF7 breast = test system: MCF7 breast
HCT-116 colon = test system: HCT-116 colon
KM12 colon = test system: KM12 colon
HCC-2998 colon = test system: HCC-2998 colon

Compound	growth (T-47D breast)	growth (MDA-MB-435 melanoma)	growth (SW-620 colon) [%]	growth (MCF7 breast)	growth (HCT-116 colon)	growth (KM12 colon)	growth (HCC-2998 colon) [%]
O=C(NC1CCCCC1)c1ccc(Nc2ncnc3c2cnn3-c2ccccc2)cc1	76.8%	81.2%	72.9	82.8%	37.6%	88.5%	–
COc1cccc(-c2nc3cc(NC(=O)c4ccc(Cl)c(C#N)c4)ccc3o2)c1	-20.4% (active)	-73.3% (active)	46.9	8% (active)	-92.2% (active)	-51.8% (active)	29.6
Fc1ccc(-c2nn3c(-c4cc(C(F)(F)F)cc(C(F)(F)F)c4)nnc3s2)cc1	51.8%	76.3%	65.8	68.7%	-17.3% (active)	77.5%	–
NC(=NCCCCCCN=C(N)/N=C(\N)Nc1ccc(Cl)cc1)/N=C(\N)Nc1ccc(Cl)cc1	19.3%	18.3%	23.4	7.79% (active)	13.5%	-12% (active)	15.3
COc1ccc(-c2nnc3c4[nH]cnc4ncn23)c(OC)c1	28.5%	13.2%	23.2	7.19% (active)	14.8%	22.5%	26.3
Nc1ccccc1C#Cc1ccccc1C#Cc1ccc(OCCCCCCOc2ccc(C#Cc3ccccc3C#Cc3ccccc3N)cc2)cc1	90.1%	97.5%	–	74.7%	110%	113%	95.5
